Read-out in assay [1]: Urokinase-type plasminogen activator receptor (uPAR), PLAUR (gene 5329)
As to the kind of experiment: BSK_BE3C_uPAR: BioMAP Diversity Plus: BE3C Assay for Urokinase-type plasminogen activator receptor (uPAR) Biomarker Activity (AID 2283039).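 On outcome: uPAR protein level measured by ELISA on the cells; cells exposed to compound for one day before measurement.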 Conditions: primary human bronchial epithelial cells; actives raise or lower the signal. An outline of the steps:
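Chemically treated human bronchial epithelial cells (lung primary) are assayed for uPAR by ELISA after 24 h, with data fitted in both directions using DMSO as negative control.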

Read-out in assay [2]: Interleukin-6 (IL6), IL6 (gene 3569)
As to the kind of experiment: BSK_CASM3C_IL6: BioMAP Diversity Plus: CASM3C Assay for Interleukin-6 (IL6) Biomarker Activity for (AID 2283040). The conditions noted are these: primary human coronary artery smooth muscle cells; actives raise or lower the signal.

Read-out in assay [3]: Tissue plasminogen activator (tPA), PLAT (gene 5327)
As to the kind of experiment: BSK_BE3C_tPA: BioMAP Diversity Plus: BE3C Assay for Tissue plasminogen activator (tPA) Biomarker Activity (AID 2283041).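 On outcome: tPA level quantified by ELISA one day after compound addition.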 Conditions: primary human bronchial epithelial cells; actives raise or lower the signal. The method in brief:
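Using human lung primary bronchial epithelial cells, tPA was measured by ELISA 24 h after dosing; data fitted relative to DMSO.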

Read-out in assay [4]: Interleukin-8 (IL8), CXCL8 (gene 3576)
As to the kind of experiment: BSK_CASM3C_IL8: BioMAP Diversity Plus: CASM3C Assay for Interleukin-8 (IL8) Biomarker Activity (AID 2283042).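 Further: IL-8 protein level quantified by ELISA.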 The conditions noted are these: primary human coronary artery smooth muscle cells; actives raise or lower the signal.

Read-out in assay [5]: Human Leukocyte Antigen - DR isotype (HLADR), HLA-DRA (gene 3122)
As to the kind of experiment: BSK_CASM3C_HLADR: BioMAP Diversity Plus: CASM3C Assay for Human Leukocyte Antigen - DR isotype (HLADR) Biomarker Activity (AID 2283043).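 Further: cell-surface HLA-DR protein level quantified by ELISA.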 The conditions noted are these: primary human coronary artery smooth muscle cells; actives raise or lower the signal.

Read-out in assay [6]: Macrophage colony-stimulating factor (MCSF), CSF1 (gene 1435)
As to the kind of experiment: BSK_CASM3C_MCSF: BioMAP Diversity Plus: CASM3C Assay for Macrophage colony-stimulating factor (MCSF) Biomarker Activity (AID 2283044).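 Further: M-CSF protein amount quantified by ELISA after 24 h exposure.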 Conditions: primary human coronary artery smooth muscle cells; actives raise or lower the signal.

Read-out in assay [7]: Low-density lipoprotein receptor (LDLR), LDLR (gene 3949)
As to the kind of experiment: BSK_CASM3C_LDLR: BioMAP Diversity Plus: CASM3C Assay for Low-density lipoprotein receptor (LDLR) Biomarker Activity (AID 2283045).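 Further: LDLR protein level on the cell surface quantified by ELISA.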 Conditions: primary human coronary artery smooth muscle cells; actives raise or lower the signal.

Read-out in assay [8]: Monocyte Chemoattractant Protein-1 (MCP1), CCL2 (gene 6347)
As to the kind of experiment: BSK_CASM3C_MCP1: BioMAP Diversity Plus: CASM3C Assay for Monocyte Chemoattractant Protein-1 (MCP1) Biomarker Activity (AID 2283046).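 Further: MCP-1 level quantified by ELISA 24 h after dosing.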 The conditions noted are these: primary human coronary artery smooth muscle cells; actives raise or lower the signal.

Assay [9] is described as follows: BSK_CASM3C_Proliferation: Cell Proliferation Assessment in the BioMAP Diversity Plus: CASM3C Assay (AID 2283047).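 Further: sulforhodamine B total protein stain as relative cell number at 560 nm; sub-confluent cells exposed 48 h before staining; fitted both ways against DMSO so gain or loss of cell number.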 The conditions noted are these: primary human coronary artery smooth muscle cells.
Read-out in assay [10]: Monokine induced gamma interferon (MIG), CXCL9 (gene 4283)
As to the kind of experiment: BSK_CASM3C_MIG: BioMAP Diversity Plus: CASM3C Assay for Monokine induced gamma interferon (MIG) Biomarker Activity (AID 2283048).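 Further: MIG protein level measured by ELISA.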 The conditions noted are these: primary human coronary artery smooth muscle cells; actives raise or lower the signal.

Read-out in assay [11]: serum amyloid A (SAA), SAA1 (gene 6288)
As to the kind of experiment: BSK_CASM3C_SAA: BioMAP Diversity Plus: CASM3C Assay for serum amyloid A (SAA) Biomarker Activity (AID 2283049).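 Further: SAA protein level quantified by ELISA.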 Conditions: primary human coronary artery smooth muscle cells; actives raise or lower the signal.

Assay [12] can be described thus: BSK_CASM3C_SRB: Viability Assessment in the BioMAP Diversity Plus: CASM3C Assay (AID 2283050).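 Further: total protein by SRB staining as cytotoxicity measure in parallel cultures; cells exposed to compound for 24 h.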 Conditions: primary human coronary artery smooth muscle cells.
Read-out in assay [13]: Thrombomodulin, THBD (gene 7056)
As to the kind of experiment: BSK_CASM3C_Thrombomodulin: BioMAP Diversity Plus: CASM3C Assay for Thrombomodulin Biomarker Activity (AID 2283051).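 Further: thrombomodulin protein level measured by ELISA 24 h after dosing.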 The conditions noted are these: primary human coronary artery smooth muscle cells; actives raise or lower the signal.

Read-out in assay [14]: Tissue Factor, F3 (gene 2152)
As to the kind of experiment: BSK_CASM3C_TissueFactor: BioMAP Diversity Plus: CASM3C Assay for Tissue Factor Biomarker Activity (AID 2283052).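 Further: cell surface tissue factor protein level read by ELISA.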 The conditions noted are these: primary human coronary artery smooth muscle cells; actives raise or lower the signal.

Read-out in assay [15]: Interferon-gamma inducible Protein 10 (IP10), CXCL10 (gene 3627)
As to the kind of experiment: BSK_hDFCGF_IP10: BioMAP Diversity Plus: hDFCGF Assay for Interferon-gamma inducible Protein 10 (IP10) Biomarker Activity (AID 2283053). The conditions noted are these: primary human foreskin fibroblasts; actives raise or lower the signal. An outline of the steps:
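Chemical-treated human skin fibroblasts (primary) were sampled at 24 h for IP-10 by ELISA. Both increases and decreases relative to DMSO were scored.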

Read-out in assay [16]: Urokinase-type plasminogen activator receptor (uPAR), PLAUR (gene 5329)
As to the kind of experiment: BSK_CASM3C_uPAR: BioMAP Diversity Plus: CASM3C Assay for Urokinase-type plasminogen activator receptor (uPAR) Biomarker Activity (AID 2283054).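 Further: cell-surface uPAR protein level quantified by ELISA.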 The conditions noted are these: primary human coronary artery smooth muscle cells; actives raise or lower the signal.

Read-out in assay [17]: Vascular cell adhesion molecule 1 (VCAM1), VCAM1 (gene 7412)
As to the kind of experiment: BSK_CASM3C_VCAM1: BioMAP Diversity Plus: CASM3C Assay for Vascular cell adhesion molecule 1 (VCAM1) Biomarker Activity (AID 2283055).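 Further: VCAM-1 protein level quantified by ELISA on the cells.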 Conditions: primary human coronary artery smooth muscle cells; actives raise or lower the signal.

Read-out in assay [18]: Collagen III, COL3A1 (gene 1281)
As to the kind of experiment: BSK_hDFCGF_CollagenIII: BioMAP Diversity Plus: hDFCGF Assay for Collagen III Biomarker Activity (AID 2283056). The conditions noted are these: primary human foreskin fibroblasts; actives raise or lower the signal. An outline of the steps:
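ELISA readout of Collagen III in human dermal (foreskin) fibroblasts, taken 24 h post-treatment. Gain or loss relative to DMSO vehicle fitted in both directions.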

Read-out in assay [19]: Epidermal growth factor receptor (EGFR), EGFR (gene 1956)
As to the kind of experiment: BSK_hDFCGF_EGFR: BioMAP Diversity Plus: hDFCGF Assay for Epidermal growth factor receptor (EGFR) Biomarker Activity (AID 2283057). Conditions: primary human foreskin fibroblasts; actives raise or lower the signal. The method in brief:
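Cell-based multiplexed assay in primary human foreskin fibroblasts. EGFR is read by ELISA 24 h after treatment and compared with DMSO controls.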

Read-out in assay [20]: Interleukin-8 (IL8), CXCL8 (gene 3576)
As to the kind of experiment: BSK_hDFCGF_IL8: BioMAP Diversity Plus: hDFCGF Assay for Interleukin-8 (IL8) Biomarker Activity (AID 2283058). The conditions noted are these: primary human foreskin fibroblasts; actives raise or lower the signal. The method in brief: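 IL-8 levels read by ELISA at 24 hours after dosing human skin fibroblast cultures. Parallel SRB staining assessed overt cytotoxicity, and gain or loss of signal was fitted against DMSO control.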

“And” between values parts separate entries of the source, which are not always exact repeats. Equal values may be shown once. Some compounds were tested as several samples or in several runs, with calls that do not always agree. The source made the active and inactive calls. How the source made its calls: active means hit-call score of the fitted dose curve at least 0.9, where 1 is the maximum; inactive means score below 0.9.

Data on five compounds can be found in PubChem BioAssay (EPA / NIEHS).

Take `CCCCNC(=O)OCC#CI`: the concentration at half-maximal activity (AC50) is 30 µM (active) and 30.4 µM (active) in [1]; 32.3 µM (active) and 36.3 µM (active) in assay [2]; 30 µM (active) in [3]; 36.6 µM (active) in [4]; 30.8 µM (active) and 24.6 µM (active) in assay [5]; 26.4 µM (active) and 15.8 µM (active) in assay [6]. Also, the AC50 is 20.8 µM (active) and 24.5 µM (active) in assay [8]; 6.91 µM (active) and 7.15 µM (active) in assay [9]; 29.5 µM (active) and 28.7 µM (active) in [10]; 14.8 µM (active) and 14.3 µM (active) in assay [11]; 30.5 µM (active) and 30.6 µM (active) in [12]; 4.72 µM (active) and 36.3 µM (active) in [13]. Also, the AC50 was 24.6 µM (active) in assay [14]; 3.5 µM (active) and 5.34 µM (active) in assay [15]; 12.7 µM (active) and 13.9 µM (active) in assay [16]; 11.1 µM (active) and 14.6 µM (active) in assay [17]; 7.69 µM (active) and 7.7 µM (active) in assay [18]; 11.6 µM (active) in assay [19]. Besides, in [20], the AC50 is 10.2 µM (active) and 11 µM (active). The outcome in [3], in assay [7], in [14] and in assay [19] was inactive.
In the case of `CS/C(C)=N/OC(=O)N(C)SN(C)C(=O)O/N=C(\C)SC`, the outcome in assay [1], in assay [3], in [5], in assay [7], in [13] and in [14] was inactive. Moreover, the outcome in [18], in [19] and in assay [20] was inactive. For the same compound, the AC50 in assay [2] is 35 µM (active); in [4], 32.1 µM (active); in assay [6], 28.9 µM (active); in assay [8] it was 34.7 µM (active); in assay [9], 6.19 µM (active); in assay [10], 35 µM (active). The AC50 is 20 µM (active) in assay [11]; 31.2 µM (active) in [12]; 8.62 µM (active) in assay [15]; 31.5 µM (active) in assay [16]; 30.8 µM (active) in assay [17].
Regarding `Fc1ccc(Oc2ccnc3cc(Cl)cc(Cl)c23)cc1`, the AC50 in assay [1] is 34.2 µM (active); in assay [2], 11.4 µM (active); in assay [3], 31.9 µM (active); in [8], 30.6 µM (active); in assay [9], 24.4 µM (active); in [12], 23.7 µM (active). Further, the AC50 is 18.6 µM (active) in assay [13], 24.3 µM (active) in assay [15] and 12.1 µM (active) in [18]. Moreover, the outcome in assay [4], in assay [5], in assay [6], in assay [7], in assay [10] and in [11] was inactive. For the same compound, the result in assay [14], in assay [16], in assay [17], in assay [19] and in [20] was inactive.
As for `O=C(O)COc1nc(Cl)c(Cl)cc1Cl`, the result in [1], in assay [2], in assay [3], in assay [4], in assay [5] and in assay [6] was inactive. For the same compound, the outcome in assay [7], in assay [8], in assay [9], in assay [10], in assay [11] and in assay [12] was inactive. Further, the outcome in [13], in assay [14], in [15], in [16], in assay [17] and in assay [18] was inactive. Further, the outcome in [19] and in assay [20] was inactive.
In the case of `CCCCOC(=O)c1ccccc1C(=O)OCCCC`, the result in assay [1], in assay [2], in [3], in assay [4], in assay [5] and in assay [6] was inactive. Moreover, the result in assay [7], in assay [8], in assay [9], in assay [10], in assay [11] and in assay [12] was inactive. Also, the outcome in assay [13], in assay [14], in [16], in assay [17], in assay [18] and in assay [19] was inactive. In assay [20], the outcome was inactive. In addition, the concentration at half-maximal activity (AC50) in assay [6] is 0.767 µM (active); in [9] it was 34.9 µM (active); in [13], 11 µM (active); in assay [15], 13.9 µM (active) and 11.8 µM (active); in assay [18], 10.9 µM (active).

One may read the AC50 as the concentration giving half of the maximal activity seen.
